# Experimental data as given in PubChem BioAssay.
# Where “and” joins values, the source holds several entries; their conditions need not be identical. Equal entries are not always repeated. Calls of active or inactive are those of the source.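 Rule for the calls, unless noted: active = compound whose remaining NAD level is above about 45 nM (limit read from the data); inactive = the rest.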
# System: not listed separately
# Test: MELAS cybrid and Rieske KO viability enhancers – cell-based, MELAS cybrids, Rieske KO mouse fibroblasts, CellTiter-Glo, primary screen (AID 1508586);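 note: z relative to plate mean and SD of compound and empty wells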
# Details: Rieske KO mouse fibroblast survival, low glucose, CellTiter-Glo 72 h
row,SMILES,z-score
1,CCN(CC)C(=O)N1CCN(C)CC1,-0.23 and -0.00609
2,NC(=NCCCCCCN=C(N)/N=C(\N)Nc1ccc(Cl)cc1)/N=C(\N)Nc1ccc(Cl)cc1,-0.0121
3,COC(=O)CCc1ccc(OCC(O)CNC(C)C)cc1 (centres undefined),-0.149 and -1.1 and -1.41
4,CN(C)/N=N/c1nc[nH]c1C(N)=O,0.971
5,CN1CCN(c2c(F)cc3c(=O)c(C(=O)O)cn4c3c2SCC4)CC1,0.617 and -0.349
6,COc1cc(C(=O)NCc2ccc(OCCN(C)C)cc2)cc(OC)c1OC,-0.723 and -0.201
7,Oc1c(Cl)cc(Cl)c(Cl)c1Cc1c(O)c(Cl)cc(Cl)c1Cl,0.0864
8,CC1CCc2cc(F)cc3c(=O)c(C(=O)O)cn1c23 (centres undefined),-0.162 and -0.0831
9,CC(C)NCC(O)c1ccc2ccccc2c1 (centres undefined),-0.347 and -0.52
10,O=C1c2ccccc2C(=O)c2c1ccc(O)c2O,-0.449
11,CC(C(=O)O)c1ccc(C(=O)c2cccs2)cc1 (centres undefined),-0.115 and -0.0807
12,CC1(C)O[C@@H]2C[C@H]3[C@@H]4CCC5=CC(=O)CC[C@]5(C)[C@@]4(F)[C@@H](O)C[C@]3(C)[C@]2(C(=O)CCl)O1,1.13
13,CCN1CCN(c2cc3c(cc2F)c(=O)c(C(=O)O)cn3C2CC2)CC1,-0.808 and -0.546
14,CCCCCCCCCCCCCCCCOP(=O)([O-])OCC[N+](C)(C)C,-0.431
15,CN1C(C)(C)CCCC1(C)C,1.08
16,CO[C@]12C[C@@H](COC(=O)c3cncc(Br)c3)CN(C)[C@@H]1Cc1cn(C)c3cccc2c13,0.302 and 0.698
17,C[n+]1ccccc1/C=N/O,-0.00254
18,CN(C/C=C/C#CC(C)(C)C)Cc1cccc2ccccc12,-0.0957 and -0.937
19,O=C(Cn1ccnc1[N+](=O)[O-])NCCO,-0.143

# Biological target: NAD(+) hydrolase SARM1 (Homo sapiens) (UniProt Q6SZW1)
# Test: blocking NAD cleavage by SARM1 SAM-TIR – cell lysate, NAD-Glo luminescence (AID 1508614);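 note: higher remaining NAD means stronger inhibition of SARM1 NADase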
# Details: SAM-TIR HEK293T lysate NADase, at 1 µM, stronger effect = higher value
# Chain of NAD(+) hydrolase SARM1 (Homo sapiens) (Q6SZW1 whole entry, looked up): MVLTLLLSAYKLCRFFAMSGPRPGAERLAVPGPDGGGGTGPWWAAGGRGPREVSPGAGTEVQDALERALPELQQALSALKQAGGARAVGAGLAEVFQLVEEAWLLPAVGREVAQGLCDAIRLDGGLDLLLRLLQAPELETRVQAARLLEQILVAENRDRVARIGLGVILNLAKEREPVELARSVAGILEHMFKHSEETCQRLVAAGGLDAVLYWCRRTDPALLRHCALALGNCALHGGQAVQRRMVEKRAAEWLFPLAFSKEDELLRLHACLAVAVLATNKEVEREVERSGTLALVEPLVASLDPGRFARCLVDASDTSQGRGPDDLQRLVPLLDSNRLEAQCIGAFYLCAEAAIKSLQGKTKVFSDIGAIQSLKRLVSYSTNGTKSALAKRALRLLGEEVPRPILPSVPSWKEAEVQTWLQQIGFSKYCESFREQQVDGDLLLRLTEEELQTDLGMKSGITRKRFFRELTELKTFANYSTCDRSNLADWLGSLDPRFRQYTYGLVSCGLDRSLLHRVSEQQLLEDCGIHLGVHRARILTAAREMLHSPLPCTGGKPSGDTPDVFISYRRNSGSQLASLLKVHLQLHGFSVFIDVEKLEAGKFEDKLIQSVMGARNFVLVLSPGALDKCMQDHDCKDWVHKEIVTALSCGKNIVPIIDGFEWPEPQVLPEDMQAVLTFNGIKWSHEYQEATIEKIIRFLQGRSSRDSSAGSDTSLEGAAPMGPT
row,SMILES,remaining NAD
1,CC(C)(O)c1ccccc1CC[C@@H](SCC1(CC(=O)O)CC1)c1cccc(/C=C/c2ccc3ccc(Cl)cc3n2)c1,10 nM (inactive)
2,O=C(O)P(=O)(O)O,10 nM (inactive)
3,CC(Oc1c(Cl)cccc1Cl)C1=NCCN1 (centres undefined),10 nM (inactive)
4,C[C@]12CCC(=O)C=C1C=C[C@@H]1[C@@H]2CC[C@@]2(C)[C@H]1CC[C@@]21CCC(=O)O1,10 nM (inactive)
5,C/C=C/c1ccc(OC)cc1,10 nM (inactive)
6,CCOC(=O)OC(C)OC1=C(C(=O)Nc2ccccn2)N(C)S(=O)(=O)c2ccccc21 (centres undefined),10 nM (inactive)
7,COc1ccc(C(=O)NCc2ccc(OCCN(C)C)cc2)cc1OC,14 nM (inactive)
8,C[C@H]1COc2c(C3(N)CC3)c(F)cc3c(=O)c(C(=O)O)cn1c23,10 nM (inactive)
9,CC(=O)Nc1ccc(CC(=O)O)cc1,10 nM (inactive)
10,O=C(O)CCC(=O)c1ccc(-c2ccccc2)cc1,10 nM (inactive)
11,CCN1CC(CCN2CCOCC2)C(c2ccccc2)(c2ccccc2)C1=O (centres undefined),10 nM (inactive)
12,CN1CCCCC1CCN1c2ccccc2Sc2ccc(S(C)=O)cc21 (centres undefined),10 nM (inactive)
13,Nc1nc2c(ncn2CCC(CO)CO)c(=O)[nH]1,10 nM (inactive)
14,CC(C)(C(=O)c1cccnc1)c1cccnc1,100 nM (active)
15,CCN(CC)C(=O)N1CCN(C)CC1,10 nM (inactive)
16,CN(C)/N=N/c1nc[nH]c1C(N)=O,10 nM (inactive)
17,CN1CCN(c2c(F)cc3c(=O)c(C(=O)O)cn4c3c2SCC4)CC1,10 nM (inactive)
18,COc1cc(C(=O)NCc2ccc(OCCN(C)C)cc2)cc(OC)c1OC,10 nM (inactive)
19,Oc1c(Cl)cc(Cl)c(Cl)c1Cc1c(O)c(Cl)cc(Cl)c1Cl,10 nM (inactive)
20,CC1CCc2cc(F)cc3c(=O)c(C(=O)O)cn1c23 (centres undefined),10 nM (inactive)
21,CC(C)NCC(O)c1ccc2ccccc2c1 (centres undefined),10 nM (inactive)
22,CCN1CCN(c2cc3c(cc2F)c(=O)c(C(=O)O)cn3C2CC2)CC1,10 nM (inactive)
23,CCCCCCCCCCCCCCCCOP(=O)([O-])OCC[N+](C)(C)C,10 nM (inactive)
24,CO[C@]12C[C@@H](COC(=O)c3cncc(Br)c3)CN(C)[C@@H]1Cc1cn(C)c3cccc2c13,10 nM (inactive)
25,C[n+]1ccccc1/C=N/O,10 nM (inactive)
26,CN(C/C=C/C#CC(C)(C)C)Cc1cccc2ccccc12,10 nM (inactive)

# Biological target: Mitogen-activated protein kinase 7 (Homo sapiens) (UniProt Q13164)
# Test: Gal4-ERK5 driven luciferase induction – cell-based, HTS, primary screen (AID 1508626;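 active = luciferase signal above three times the same-plate solvent-only control wells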;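 note: luciferase driven by Gal4-ERK5 fusion binding five Gal4 sites before minimal TATA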)
# Details: HeLa Gal4-ERK5 transactivation, 18 h, at 5 µM, stronger effect = higher value
# Chain of Mitogen-activated protein kinase 7 (Homo sapiens) (Q13164 whole entry, looked up, the tested form may be a part): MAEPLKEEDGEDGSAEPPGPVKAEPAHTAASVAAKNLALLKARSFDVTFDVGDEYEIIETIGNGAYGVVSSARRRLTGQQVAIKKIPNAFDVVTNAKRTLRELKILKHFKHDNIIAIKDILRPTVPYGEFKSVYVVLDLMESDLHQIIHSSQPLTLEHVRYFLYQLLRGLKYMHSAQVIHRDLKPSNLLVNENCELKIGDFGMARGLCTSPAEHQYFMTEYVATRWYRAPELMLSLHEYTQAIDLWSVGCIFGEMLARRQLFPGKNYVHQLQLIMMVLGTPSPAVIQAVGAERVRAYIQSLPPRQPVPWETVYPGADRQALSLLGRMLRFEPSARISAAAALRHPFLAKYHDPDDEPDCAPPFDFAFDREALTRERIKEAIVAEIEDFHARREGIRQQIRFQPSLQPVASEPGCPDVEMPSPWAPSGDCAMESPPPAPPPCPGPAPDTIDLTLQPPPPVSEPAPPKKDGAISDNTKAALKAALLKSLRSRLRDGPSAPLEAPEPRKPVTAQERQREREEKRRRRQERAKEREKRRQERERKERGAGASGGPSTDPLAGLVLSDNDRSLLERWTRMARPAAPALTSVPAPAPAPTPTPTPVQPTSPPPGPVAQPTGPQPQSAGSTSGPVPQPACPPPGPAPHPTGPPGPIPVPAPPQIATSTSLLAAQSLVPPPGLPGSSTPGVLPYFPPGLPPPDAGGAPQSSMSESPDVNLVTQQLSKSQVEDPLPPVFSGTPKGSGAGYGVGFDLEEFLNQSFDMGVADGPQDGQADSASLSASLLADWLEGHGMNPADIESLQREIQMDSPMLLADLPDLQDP
row,SMILES,luciferase signal
1,CC(=O)Nc1ccc(OCC(O)CNC(C)C)cc1 (centres undefined),24 AU (inactive)
2,O=C(O)P(=O)(O)O,16 AU (inactive)
3,COc1cc(N)c(Cl)cc1C(=O)NC1CCN(Cc2ccccc2)CC1,48 AU (inactive)
4,C[C@]12CCC(=O)C=C1C=C[C@@H]1[C@@H]2CC[C@@]2(C)[C@H]1CC[C@@]21CCC(=O)O1,40 AU (inactive)
5,C/C=C/c1ccc(OC)cc1,76 AU (inactive)
6,O=C(O)CCC(=O)c1ccc(-c2ccccc2)cc1,68 AU (inactive)
7,Cn1c(=O)c2c(ncn2CCO)n(C)c1=O,196 AU (active)
8,CCN(CC)C(=O)N1CCN(C)CC1,60 AU (inactive)
9,NC(=NCCCCCCN=C(N)/N=C(\N)Nc1ccc(Cl)cc1)/N=C(\N)Nc1ccc(Cl)cc1,32 AU (inactive)
10,CN(C)/N=N/c1nc[nH]c1C(N)=O,28 AU (inactive)
11,COc1cc(C(=O)NCc2ccc(OCCN(C)C)cc2)cc(OC)c1OC,48 AU (inactive)
12,Oc1c(Cl)cc(Cl)c(Cl)c1Cc1c(O)c(Cl)cc(Cl)c1Cl,28 AU (inactive)
13,CC1CCc2cc(F)cc3c(=O)c(C(=O)O)cn1c23 (centres undefined),60 AU (inactive)
14,CC(C)NCC(O)c1ccc2ccccc2c1 (centres undefined),36 AU (inactive)
15,O=C1c2ccccc2C(=O)c2c1ccc(O)c2O,36 AU (inactive)
16,CC(C(=O)O)c1ccc(C(=O)c2cccs2)cc1 (centres undefined),92 AU (inactive)
17,CC1(C)O[C@@H]2C[C@H]3[C@@H]4CCC5=CC(=O)CC[C@]5(C)[C@@]4(F)[C@@H](O)C[C@]3(C)[C@]2(C(=O)CCl)O1,112 AU (inactive)
18,CCN1CCN(c2cc3c(cc2F)c(=O)c(C(=O)O)cn3C2CC2)CC1,144 AU (inactive)
19,CCCCCCCCCCCCCCCCOP(=O)([O-])OCC[N+](C)(C)C,132 AU (inactive)
20,CN1C(C)(C)CCCC1(C)C,68 AU (inactive)
21,CO[C@]12C[C@@H](COC(=O)c3cncc(Br)c3)CN(C)[C@@H]1Cc1cn(C)c3cccc2c13,56 AU (inactive)
22,C[n+]1ccccc1/C=N/O,84 AU (inactive)
23,CN(C/C=C/C#CC(C)(C)C)Cc1cccc2ccccc12,52 AU (inactive)
24,O=C(Cn1ccnc1[N+](=O)[O-])NCCO,76 AU (inactive)
